From PubChem BioAssay AID1346428 (National Center for Advancing Translational Sciences (NCATS), 2018)
Where “and” joins values, the source holds several entries; their conditions need not be identical. Equal values may be shown once. The whole screen tested about 48,000 compounds, of which about 1,200 (2.5%) were called active. About 2% were inconclusive and are not listed.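 How the source made its calls: active means activation of at least 60% and not above a set upper limit (about 1 call in 100 departs from these limits); inconclusive means activation of 40% to 60%, or above that upper limit; inactive means activation under 40%.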 What follows is part of a selection rich in actives, with near analogues and random picks from the rest. More than one record can exist for a structure, and the calls need not agree.

The compounds below were run against Probable G-protein coupled receptor 32 (Homo sapiens) (UniProt O75388) (assay: qHTS for Agonists of Human Resolvin D1 Receptor DRV1). Settings: CHO-K1 GPR32 beta-arrestin PathHunter luminescence, 90 min; at 76.9 µM; stronger effect = higher value; zero percent set by DMSO-only wells.
Sequence of Probable G-protein coupled receptor 32 (Homo sapiens) (O75388 whole entry, looked up, the tested form may be a part): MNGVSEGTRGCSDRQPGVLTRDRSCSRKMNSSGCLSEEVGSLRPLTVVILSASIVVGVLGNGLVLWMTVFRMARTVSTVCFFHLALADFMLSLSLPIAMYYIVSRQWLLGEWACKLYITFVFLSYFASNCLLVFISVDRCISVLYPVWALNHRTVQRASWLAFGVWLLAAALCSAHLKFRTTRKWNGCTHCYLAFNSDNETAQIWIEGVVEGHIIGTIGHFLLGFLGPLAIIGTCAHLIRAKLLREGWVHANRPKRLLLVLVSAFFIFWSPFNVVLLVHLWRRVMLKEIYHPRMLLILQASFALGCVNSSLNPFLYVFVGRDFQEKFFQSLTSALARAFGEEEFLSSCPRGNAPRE
In short: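 GPR32 activation in stably transfected CHO-K1 cells, detected as beta-arrestin recruitment by enzyme-fragment complementation. Compound exposure: 90 min, 37 °C.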
Further: 0% is about no effect.

SMILES	activation
COc1cc(OC)cc(C(=O)Nc2ccc3nc(Nc4cccc(C(F)(F)F)c4)cc(C)c3c2)c1	-9.34% (inactive)
CC1=C(c2ccc(C)cc2)S(=O)(=O)NC1=NCCCN1CCN(c2cc(C)ccc2C)CC1	84.3% (active)
COc1ccc(CNC(=O)CCc2c(C)nn(-c3ccc(N4CCCC4)nn3)c2C)cc1	-8.15% (inactive)
CCOC(=O)c1ccc(NC(=O)c2nc(SCc3ccc(F)cc3)ncc2Cl)cc1	-27.7% (inactive)
CCCC(C(=O)OCCN(CC)CC)(c1ccccc1)c1ccccc1	60.2% (active) and -17.3% (inactive)
COc1ccc(C(=O)Nc2ccc(-n3nncc3-c3ccccc3)cc2)cc1OC	-15.2% (inactive)
CCn1cc(C(=O)OCC(=O)Nc2cc(C)cc(C)c2)c(=O)c2ccc(C)nc21	20.2% (inactive)
Cc1ccccc1Cn1nc(C)c(NC(=O)c2cc(-c3ccc(F)cc3)on2)c1C	6.09% (inactive)
Cn1c(=O)sc2cc(NS(=O)(=O)c3ccc(C(C)(C)C)cc3)ccc21	-13.3% (inactive)
Cc1cc(F)ccc1NC1(c2ccccc2)C(=O)c2ccccc2C1=O	-74.1% (inactive)
CCN(CC)CCNC(=O)c1cc2c(=O)oc3ccc(C)cc3c2s1	67.3% (active)
CCC(=O)N1CCc2cc(S(=O)(=O)NC(C(=O)NCCc3ccc(C)cc3)C(C)C)ccc21 (stereo not given)	-8.05% (inactive)
COCCCNC(=O)C1CCC(CNS(=O)(=O)c2ccc(OC)cc2)CC1 (stereo not given)	-7.55% (inactive)
Cc1ccc(C)c(N2CCN(C(=O)Cc3c(C(=O)O)c(C)cn3C)CC2)c1	-4.29% (inactive)
Cc1cc(C)cc(OCC(=O)Nc2nc(-c3ccc(F)cc3)ns2)c1	4.54% (inactive)
Cc1ccc(OCC(=O)Nc2ccc(Cl)c(-c3nc4ccccc4[nH]3)c2)cc1C	70.6% (active)
COC(=O)c1ccc(NC(=O)CCc2c(C)nc3c(c(C)nn3-c3ccc(C)cc3)c2C)cc1	-18.2% (inactive)
Cc1cccc(CNS(=O)(=O)c2ccc(-c3cnc(C4CC4)o3)cc2)c1	-14.5% (inactive)
CCc1ccc(NC(=O)Cn2c(=O)n(CCC(=O)NCc3ccc4c(c3)OCO4)c(=O)c3ccccc32)cc1	-4.89% (inactive)
CC(=O)c1ccc(S(=O)(=O)N2CCC(Oc3ccc(-n4cnnn4)cc3)CC2)cc1	-8.41% (inactive)
O=C(Nc1nnc(S(=O)(=O)N2CCCc3ccccc32)s1)c1cccc(F)c1	45.3% (inactive)
COc1ccc(N2C(=O)NC(NS(=O)(=O)c3ccc(Cl)cc3)(C(F)(F)F)C2=O)cc1 (stereo not given)	-2.22% (inactive)
Cc1[nH]c2ccccc2c1C(c1ccccc1)c1cccs1 (stereo not given)	73.6% (active)
COc1cccc(CNC(=O)CN2C(=O)CCc3cc(S(=O)(=O)N4CCOCC4)ccc32)c1	0% (inactive)
CCOc1ccc(NC(=O)c2cnn(-c3ccccc3)c2-n2cccc2)cc1	-6.74% (inactive)
CCOC(=O)N1CCc2c(sc3c2c(=O)n(-c2ccc(CC)cc2)c(=O)n3C)C1	-6.72% (inactive)
COc1ccc(OC)c(NC(=O)C2CCCN(S(=O)(=O)c3ccc4c(c3)CCCC(=O)N4)C2)c1 (stereo not given)	-4.17% (inactive)

SMILES	activation
COc1cccc(CNC(=O)Cc2csc3nc(-c4ccccc4)cn23)c1	-4.88% (inactive)
O=C(CCS(=O)(=O)c1cc(Br)cc2c1N(C(=O)C1CC1)CC2)Nc1ccc(C(F)(F)F)cc1	-8.56% (inactive)
Cc1cccc(NC(=O)CSc2ncc(-c3ccccc3)[nH]2)c1C	93% (active)
Cc1ccc(NC(=O)c2nc(S(=O)(=O)Cc3cccc(C)c3)ncc2Cl)cc1	-21.8% (inactive)
Cc1ccc(Cl)cc1N(C)C(=O)C1CCCN(c2ncnc3onc(-c4ccc(F)cc4)c23)C1 (stereo not given)	-22% (inactive)
O=C(CCS(=O)(=O)c1ccc2c(c1)NC(=O)CO2)Nc1cccc(C(F)(F)F)c1	13.3% (inactive)
Brc1cccc(-c2nnn3c2nc(NC2CCCCC2)c2ccccc23)c1	-7% (inactive)
COc1ccc(OC)c(NC(=O)CSc2nc3ccccc3nc2N2CCCCC2)c1	-20.5% (inactive)
COc1cccc(C(=O)NC2(C(F)(F)F)C(=O)Nc3c2c(=O)[nH]c(=O)n3-c2ccc(C)cc2)c1 (stereo not given)	-5.74% (inactive)
CC(C)C(=O)Nc1nc2c(s1)CC(C(C)(C)C)CC2 (stereo not given)	63.2% (active)
Cc1cc(Nc2cccc(C(F)(F)F)c2)nc2ccc(NC(=O)c3ccc(=O)[nH]c3)cc12	112% (active)
CCCn1ccc2c(OCC(=O)NCc3ccc(F)cc3)cccc2c1=O	76.6% (active)
COc1ccc(NC(=O)CSc2nc3ccccc3[nH]2)cc1	-10% (inactive)
COCCNC(=O)c1ccc2c(c1)N(Cc1cccc(Cl)c1)C(=O)c1ccccc1S2(=O)=O	-32.3% (inactive)
CCOC(=O)c1c(NC(=O)/C(C#N)=C/c2ccccc2)sc2c1CCC2	13.3% (inactive)
Oc1c(C(c2ccc(F)cc2)N2CCN(Cc3ccccc3)CC2)sc2nc(-c3ccco3)nn12 (stereo not given)	64.8% (active)
CC(=O)c1ccc(N2CCN(C3C(=O)c4ccccc4N3C(C)=O)CC2)cc1 (stereo not given)	-28.3% (inactive)
Cc1oc2ccc(O)c(CN3CCOCC3)c2c1C(=O)Nc1cccc(Cl)c1C	18.4% (inactive)
CCc1nc2ccc(C(=O)N3CCN(c4cccc(Cl)c4)CC3)cc2nc1CC	-29.3% (inactive)
Cc1ccccc1OCC(=O)Nc1nnc(S(=O)(=O)N2CCCC2)s1	5.36% (inactive)
COC(=O)c1ccc(Cn2c(SCC(=O)N(C)c3ccccc3)nc3ccccc32)cc1	-14.8% (inactive)
O=C(Nc1nc2c(s1)CCCC2)c1ccccc1F	-7.97% (inactive)
CCN(CCCNC(=O)CSc1cc(=O)n(C)c2cc(Cl)ccc12)c1cccc(C)c1	3.23% (inactive)
Cn1c(=O)c2c(SCC(=O)NCC3CCCO3)nc(-c3ccccc3F)nc2n(C)c1=O (stereo not given)	-4.7% (inactive)
CCOC(=O)C1CCCN(CC(=O)Nc2cc(C)c3c(=O)oc4ccccc4c3n2)C1 (stereo not given)	-11.1% (inactive)
Cn1nnnc1SCCNCc1ccc(Cl)c(Cl)c1	-5.94% (inactive)
CCN(CCCNC(=O)Cn1ncc2c3ccccc3n(C)c2c1=O)Cc1ccccc1	-3.31% (inactive)

SMILES	activation
O=c1c2ccccc2n(Cc2cccc(Cl)c2)c(=O)n1Cc1ccccc1	-10.4% (inactive)
CCOc1ccc(CCNC(=O)CSc2cc(=O)n(C)c3ccc(Cl)cc23)cc1OCC	-7.71% (inactive)
CCCCn1cc(S(=O)(=O)c2ccc(OCC)cc2)c(=O)c2cc(OC)c(OC)cc21	-26% (inactive)
CC(C)c1ccc(S(=O)(=O)Nc2ccc(O)c(Sc3nc4ccccc4s3)c2)cc1	70.6% (active)
Cc1ccc(NC(=O)c2ccc(CN3CC(=O)N4CCCCC4C3=O)cc2)c(Cl)c1 (stereo not given)	-8.29% (inactive)
COc1cccc(-c2cc(C(=O)Nc3ccc(C)cc3)[nH]n2)c1	64.6% (active)
O=C(NCCc1csc(-c2ccc(C(F)(F)F)cc2)n1)C(=O)Nc1ccc(F)c(Cl)c1	-7.23% (inactive)
O=C(Nc1ccccc1Br)c1cc(CN2CCCC2)on1	-9.24% (inactive)
COc1cccc(C(=O)Nc2nnc(S(=O)(=O)N3CCOCC3)s2)c1	69.6% (active)
O=C(CSc1oc(-c2ccccc2)nc1S(=O)(=O)c1ccc(Br)cc1)NC1CCCCC1	-14.8% (inactive)
Cc1c(C)n(Cc2ccc(Cl)cc2)c2ccc(C(=O)N3CCN(c4ccccc4F)CC3)cc12	-26.9% (inactive)
CC(C)Oc1ccc(NC(=O)c2cc3ccccc3o2)cc1	63.5% (active)
O=C(Nc1cc(C(F)(F)F)ccc1Cl)c1cc2nc(-c3ccc4c(c3)OCO4)cc(C(F)(F)F)n2n1	-10.2% (inactive)
COc1cccc(NC(=O)c2csnn2)c1	10.9% (inactive)
C=Cc1ccc(Cn2c(C(=O)OC)cc3sc(C)cc32)cc1	-21.6% (inactive)
OCc1cnc(SCc2ccc(F)cc2)n1Cc1ccc(F)cc1	109% (active)
CCCCCCc1ccc(O)cc1O	89.2% (active)
CCNC(=O)CC1C(=O)N(c2ccc(F)cc2)C(=O)N1Cc1ccc(C)cc1 (stereo not given)	0.37% (inactive)
CC(C)NC(=O)c1nn(-c2ccccc2F)nc1CO	-8.71% (inactive)
Cc1nc2ccc(S(=O)(=O)NC(C(=O)NCc3ccccc3Cl)C(C)C)cc2s1 (stereo not given)	7.27% (inactive)
Cc1ccc(S(=O)(=O)N2CCCc3cc(NS(=O)(=O)c4cc(C)ccc4C)ccc32)cc1	-16.6% (inactive)
COc1ccc(CCC(=O)NCc2ccc3c(c2)CCN3C(=O)c2ccc(F)cc2)cc1	-17.6% (inactive)
CCOc1ccc(C2CC(=O)c3c([nH]c(C(=O)OCc4ccccc4)c3C)C2)cc1 (stereo not given)	49.1% (inactive)
COc1ccc(-c2cc(C(=O)NCc3cc(OC)c(OC)c(OC)c3)[nH]n2)cc1	-1.24% (inactive)
COc1ccc(CC(=O)Nc2ccc(-c3nc4ccccc4s3)c(C)c2)cc1	27.8% (inactive)
Cn1c(C(=O)Nc2cccc(C(F)(F)F)c2)cc2c(=O)n3ccccc3nc21	4.29% (inactive)
